Assay outcomes as filed in PubChem BioAssay.
MBNL1-CUG inh = blocks human MBNL1 binding to CUG repeat RNA | Q9NR56 | TR-FRET MBNL1-His/biotin-(CUG)12 binding, 665/545 ratio | Potency, µM (top dose mostly 57.5 µM), hits mostly inhibitors | actives 0.036% (n = 280,000); active = well fitted inhibition curve with a large enough effect in the signal ratio, with a control signal flat, not every such curve was filed as active; inconclusive = small, poorly fitted or top-dose-only effect, or effect the other way, or a change in a side signal; inactive = no such curve, though single readings can be large or run the other way; the % refers to the signal ratio
Target sequence (Q9NR56 whole entry, looked up): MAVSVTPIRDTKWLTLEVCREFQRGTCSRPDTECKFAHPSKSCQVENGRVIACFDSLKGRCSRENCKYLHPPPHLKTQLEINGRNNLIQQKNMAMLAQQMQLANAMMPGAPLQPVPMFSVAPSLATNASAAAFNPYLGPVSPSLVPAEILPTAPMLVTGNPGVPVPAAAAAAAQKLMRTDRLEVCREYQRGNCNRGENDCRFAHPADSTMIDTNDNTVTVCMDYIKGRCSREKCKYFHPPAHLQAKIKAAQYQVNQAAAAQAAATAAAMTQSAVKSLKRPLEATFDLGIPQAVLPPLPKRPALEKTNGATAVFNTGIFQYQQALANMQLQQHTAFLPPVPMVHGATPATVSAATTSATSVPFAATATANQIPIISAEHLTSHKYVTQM
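Compound titration spanned 92 nM–58 uM against the MBNL1-His/biotin-(CUG)12 complex. After 60 min at room temperature with 5 nM streptavidin-XL665 and 0.055 ng/ul terbium anti-His, ratiometric 665/545 nm emission (Ex 340 nm) normalized to controls.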
Six1-Eya2 blk = inhibitors of human Six1/Eya2 interaction. Q15475+O00167. AlphaScreen GST-Six1/His-Eya2 binding, biochemical; hits give low values. activity change, % (concentration not given with the values). actives 0.56% (n = 360,000). AID 651725
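Homogeneous AlphaScreen proximity assay pairing GST-Six1 with His-tagged Eya2 (added as 5X mix: 250 nM and 500 nM) in 50 mM Tris pH 8.0, 300 mM NaCl, 1 mM TCEP. Glutathione donor and nickel acceptor beads; 1 h, 37 °C, dark.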
Mito fusion yeast = blocks mitochondrial division or promotes mitochondrial fusion. S. cerevisiae fusion-defective mutant growth rescue, CellTiterGlo 48 h. AID 485298. actives 0.23% (n = 320,000). Potency, µM (doses to about 46.1 µM), hits mostly activators; active = well fitted activation curve with a large enough effect; inconclusive = small, poorly fitted or top-dose-only effect; inactive = no such curve, though single readings can be large or run the other way; note: nearly all actives have a fitted effect of over 45% in size
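Read-out: ATP-based luminescence (CellTiterGlo, 10 min ambient) reporting growth of fusion-defective ts yeast after 48 hours at 37C on glycerol/ethanol YPEG medium in the presence of compound.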
uPA generation = cell surface uPA generation inhibition | cell surface uPA generation assay, qHTS | Potency, µM (titrated, usually from 38.3 µM), hits mostly inhibitors | AID 540303 | actives 0.31% (n = 330,000); active = well fitted inhibition curve with a large enough effect; inconclusive = small, poorly fitted or top-dose-only effect; inactive = no such curve, though single readings can be large or run the other way; tested in mouse RAW 264.7 cells; note: nearly all actives have a fitted effect of over 55% in size
CtBP-E1A blk = CtBP/E1A binding inhibition. AlphaScreen GST-E1A/His-CtBP binding, 1536-well; hits give low values. actives 0.49% (n = 340,000). activity change, % (test concentration not listed)
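GST-E1A and His-tagged CtBP (125 nM each as 5X stock) were preincubated with pin-transferred compound for 2 h at 37 °C in the dark, then glutathione donor and nickel acceptor beads were added for 1 h before AlphaScreen reading.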
Hits are given with their value; i = inactive; ? = inconclusive; nt = no result given; ! = not confirmed by another sample; [ ] = dose if it differs, or a comment. An excerpt weighted towards active compounds, which were near 1.1% of everything screened. Cut-off read from the data, not from the text of the source, unless noted: active = activity change below about -65%; inconclusive = mostly about -30% to -63%; inactive = weaker than that.

SMILES	MBNL1-CUG inh	Six1-Eya2 blk	Mito fusion yeast	uPA generation	CtBP-E1A blk
Nc1c(Cl)cc(C2=NCCn3nc4cc(C(F)(F)F)ccc4c32)cc1Cl	nt	i	13µM	i	i
O=C(N/N=C(\Cc1ncc[nH]1)c1ccccc1)c1ccccc1	i	nt	i	nt	nt
Cc1cccc(C)c1NC(=O)C(c1cccc2ccccc12)n1c(=O)c(-c2cc3ccccc3[nH]2)nc2ccccc21 (stereo not given)	nt	i	nt	nt	i
COC(=O)C1=C(C(=O)OC)SC(=C2C(=S)C(C)(C)N(C(=O)C3CC3)c3ccccc32)S1	i	-76.9	i	i	-80.4
C[C@@H]1COc2cc(N3CCC[C@@H]3CO)ccc2S(=O)(=O)N1	nt	i	nt	nt	i
O=C(CCNC(=O)c1ccccc1Cl)Nc1ccc(Cl)c(C(F)(F)F)c1	?	i	35µM	i	nt
O=C1C2=C(C(=O)c3ccccc31)C1O[C@](c3ccsc3)(Cc3ccccc31)O2	i[11.5 µM]	nt	i[9.22 µM]	nt	nt
COc1ccc([C@]23Cc4cc(OC)c(OC)cc4C(O2)c2c(cc(-c4ccccc4)oc2=O)O3)cc1	i[11.5 µM]	nt	i[9.22 µM]	nt	nt
CN(C)c1ccc(CNCCC(Cc2ccccc2)c2ccco2)cc1 (stereo not given)	i	-66	i	i	?
CC(=O)N(C)C[C@H]1Oc2ncc(Br)cc2C(=O)N([C@H](C)CO)C[C@@H]1C	nt	i	nt	nt	i
Cc1cc(Nc2ccc(Cl)cc2)nc(NCc2ccccc2)n1	i	i	i	i	i
O=C(CN1CCOCC1)N1N=C(c2cccs2)CC1c1cccs1 (stereo not given)	i	i	i	i	i
O=S(=O)(NC1CCCC1)c1cccc(-c2nnc(-c3ccccc3)o2)c1	i	i	i	nt	i
CC#C[C@]1(O)CC[C@H]2[C@@H]3CCC4=CC(=O)CCC4=C3[C@@H](c3ccc(N(C)C)cc3)C[C@@]21C	i	?	9.2µM!	?	?
O=C(CCN1C(=O)/C(=C/c2ccc(F)cc2)SC1=S)NC1C=CS(=O)(=O)C1 (stereo not given)	?	i	i	i	nt
NC(=S)N/N=C\c1c2ccccc2cc2ccccc12	?	i	i	i	i
Cc1ccccc1/C=N/n1c(-c2ccccn2)n[nH]c1=S	i	-90	i	i	i
O=C(N/N=C\c1ccccn1)c1ccccc1O	i	?	i	i	?
NC(c1ccccc1)c1csc(Nc2ccc(C(F)(F)F)cn2)n1 (stereo not given)	nt	i	nt	nt	i
Nc1nc(Cl)nc2c1ncn2[C@@H]1O[C@H](COP(=O)(O)OP(=O)(O)OP(=O)(O)O)[C@@H](O)[C@H]1O	nt	nt	i	nt	nt
O=C(NCc1ccccc1)C(CCc1ccccc1)n1c(=O)c(-c2ccccc2)nc2ccccc21 (stereo not given)	nt	i	nt	nt	i
O=c1c2ccccc2oc2cc(C#CC3(O)CCCCC3)ccc12	nt	i	nt	4.47µM	i
O=C(Nc1ccc(F)cc1)C(c1cccc(F)c1)N1CCN(Cc2c(F)cccc2Cl)CC1 (stereo not given)	nt	i	nt	nt	i
CCOC(=O)CSc1c(-c2cccs2)[nH]c2ccccc12	i	i	14µM	i	i
COc1ccccc1/C=C/C=N/n1c(-c2ccccn2)n[nH]c1=S	i	-67	i	i	nt
SMILES	MBNL1-CUG inh	Six1-Eya2 blk	Mito fusion yeast	uPA generation	CtBP-E1A blk
CCOC(=O)CSc1cccc2cccnc12	i	-89.1	i	i	-91.8
O=C(NNc1c2ccccc2nc2ccccc12)c1ccccc1O	nt	?	i	i	-73
CCOC(=O)C1(C)CCN1C(=O)c1cc(C)oc1C (stereo not given)	nt	i	nt	nt	i
Cc1ccc(C(=O)c2c3ccc([N+](=O)[O-])cc3[n+]([O-])n2CCC(N)=O)cc1	?	i	i	1.41µM	i
Nc1[nH]c(C(=O)c2ccccc2)c(-c2ccccc2Cl)c1C(=O)c1ccccc1	nt	i	nt	nt	i
CCOc1cc(OCC)cc(C(=O)N2CCC[C@H]2C(=O)N2CCC[C@H]2C(=O)N(C)Cc2ccccc2)c1	nt	i	nt	nt	i
Cc1c(O)c2c(=O)n(-c3ccccc3)c(-c3ccccc3)cc2oc1=O	i[11.5 µM]	i	10µM	i	i
Cc1cc(C(=O)N/N=C\c2cc(C(C)(C)C)ccc2O)n[nH]1	i	?	i	?	-67.9
CC1=C/C(=N\N=C2\NC(=O)C(CC(=O)Nc3ccccc3)S2)CC(C)(C)C1 (stereo not given)	i	i	i	i	nt
O=S(=O)(Nc1cccc(-c2ccc3nncn3n2)c1)c1cccc(F)c1	nt	i	i	i	i
CNc1cc(-c2ccc(O)cc2C)ncn1	nt	i	nt	nt	i
CSCCC(C(=O)NC(C)(C)C)n1c(-c2cccc(NC(C)=O)c2)nc2ccccc21 (stereo not given)	nt	i	nt	nt	i
O=C(N/N=C/c1ccccn1)c1ccc(Cl)cc1	?	?	i	i	?
CCOc1ccc(-c2cn3ccccc3n2)cc1[N+](=O)[O-]	i	i	i	i	i
COc1cc(F)c(S(=O)(=O)Nc2c(C)n(C)n(-c3ccccc3)c2=O)cc1OC	nt	nt	i	nt	nt
C=CCn1c2ccccc2c(=O)c2cc(C#CC[C@@H](C)O)ccc21	nt	i	i	4µM	i
c1ccc(-c2nc3ccccn3c2NC2CCCC2)nc1	i	?	i	i	-67.4
Cn1c(=O)[nH]c2nnc(-c3ccc(Cl)c(Cl)c3)nc2c1=O	?	?	2.5µM	i	i
O=C(NNc1c2ccccc2nc2ccccc12)c1cccc(O)c1	?	-65.4	i	i	-77.5
O=C(CSc1ccc(-c2ccccn2)nn1)c1ccc([N+](=O)[O-])cc1	?	-66.6	i	i	-82.5
CCc1ccc(NC(=O)CSc2ccc(-c3ccccn3)nn2)cc1	i	?	i	?	?
Cc1ccc(CNC(=O)CCNS(=O)(=O)c2ccc3c(c2)c(=O)n(C)c(=O)n3C)cc1	i	i	i	i	i
Cc1ccc(NC(=O)c2ccc(C)cc2)cc1	nt	i	i	2.8µM	i
Fc1ccccc1N1CCN(C(c2ccccn2)c2nnnn2C2CCCCC2)CC1 (stereo not given)	i	i	13µM	i	i
CN(Cc1ccccc1)C(=O)c1[nH]cnc1C(=O)Nc1nccs1	nt	-73.6	i	i	?
SMILES	MBNL1-CUG inh	Six1-Eya2 blk	Mito fusion yeast	uPA generation	CtBP-E1A blk
O=C(NNc1c2ccccc2nc2ccccc12)c1ccccc1Cl	i	i	i	i	i
O=C(N/N=C/c1cccc2nccnc12)c1ccccc1O	nt	-89	i	i	-76
O=C(Oc1c(Cl)cc(Cl)c2cccnc12)c1cccc([N+](=O)[O-])c1	i	-87.5	i	i	-97.5
O=C1c2ccccc2S(=O)(=O)N1CC1CC(c2ccc(Cl)cc2)=NO1 (stereo not given)	i[11.5 µM]	i	15.8µM	i	i
COc1ccc(OC)c(CN2CCN(C(=O)c3ccc(C)c(S(=O)(=O)Nc4ccccc4OC)c3)CC2)c1	nt	i	nt	i	nt
NC(COCc1ccccc1)c1csc(Nc2cc(NCCCO)ncn2)n1 (stereo not given)	nt	-86	nt	nt	-86
